Test results reported in PMC10668032, “Altered binding affinity of SIX1-Q177R correlates with enhanced WNT5A and WNT pathway effector expression in Wilms tumor”.
Whole data set: some 33,000 sequences, median “e-score” near -0.05, cut for the highest 2% near 0.38. Shown is part of a subset that was picked to be rich in the highest values.

Target: T1, SIX1-Q177R homeodomain (human, UniProt Q15475 108-198, Q177R)
T1 sequence: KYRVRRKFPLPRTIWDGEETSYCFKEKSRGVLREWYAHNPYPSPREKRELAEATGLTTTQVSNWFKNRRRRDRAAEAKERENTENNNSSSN
Assay: universal protein binding microarray; Universal all-10-mer PBM (8x60K, AMADID 030236), 300 nM GST-tagged protein, Alexa Fluor 488 anti-GST; buffer, salt, pH and temperature not stated (as in Berger); high values mean tight binding
Conditions: protein: ivt; tags: N-terminal GST; dsDNA, one strand shown
Outline: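 Homeodomains fused to GST were made by in vitro transcription/translation and measured by anti-GST western blot with a recombinant GST standard curve. At 300 nM final concentration, they were applied in duplicate to universal 'all 10-mer' protein binding microarrays (8×60K format).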

Sequence	binding signal [E-score]
ACACTACG	0.388 ± 0.00491
GGAGTCGA	0.227 ± 0.0424
CACCGAAA	0.329 ± 0.00917
GAAGTGTC	0.387 ± 0.0118
TGTTATAA	0.267 ± 0.015
GCGTGCTA	0.151 ± 0.031
CCGGTGCA	0.203 ± 0.0164
AACACCCA	0.4561 ± 0.00225
AGCCACAC	0.208 ± 0.0231
CTTAACAC	0.435 ± 0.00897
CGACGCGA	0.151 ± 0.0242
CATACACA	0.205 ± 0.0341
GACACGGA	0.418 ± 0.0309
CACTCTTA	0.164 ± 0.0568
GGTGGGTA	0.165 ± 0.0261
CCTCTCGA	0.17 ± 0.0627
ACTCCATA	0.2012 ± 0.000827
CGTAGGTA	0.209 ± 0.00643
CACGCGTG	0.317 ± 0.0193
ACACGGAC	0.367 ± 0.00972
CACCAAAC	0.283 ± 0.0195
AACGGAGT	0.152 ± 0.031
CACCCTCA	0.264 ± 0.0103
CACGTACG	0.167 ± 0.0161
TCGATACA	0.198 ± 0.0102

Sequence	binding signal [E-score]
GCACACCA	0.401 ± 0.0217
TACTCCAA	0.198 ± 0.0212
TGTACCAA	0.164 ± 0.0254
ACACATAC	0.18 ± 0.0765
GTGTGGGA	0.286 ± 0.0336
CTGGTGCA	0.234 ± 0.0234
CATTACAC	0.452 ± 0.0182
ATATATAC	0.154 ± 0.00578
ACACACGT	0.27 ± 0.0195
CACCGGAA	0.288 ± 0.0177
ATTACACC	0.479 ± 0.0126
CGAGTACG	0.19 ± 0.0193
ATACGGTG	0.276 ± 0.0116
CGTATCAC	0.162 ± 0.023
CACTCTCG	0.288 ± 0.0157
ACCCGAGT	0.259 ± 0.0341
CATGTACA	0.167 ± 0.0144
AAGTGTTC	0.285 ± 0.0294
CTGGACAC	0.406 ± 0.0173
ACGAGGGG	0.208 ± 0.0082
GGTAACAC	0.432 ± 0.00841
CTGCACCC	0.209 ± 0.0458
CCCTGACG	0.152 ± 0.00643
CTTGTACA	0.154 ± 0.0493
AGAGTGTA	0.424 ± 0.0108

Sequence	binding signal [E-score]
AGTCACAC	0.326 ± 0.0101
ACACGTGA	0.34 ± 0.0135
CACCCTTC	0.31 ± 0.0119
AGGTGCTC	0.158 ± 0.0126
CGGGTCTC	0.207 ± 0.0182
CAACACCC	0.456 ± 0.00535
ATACCCCC	0.364 ± 0.0151
AAGAGTTA	0.172 ± 0.0103
ACTATCGA	0.156 ± 0.0186
TATCGACA	0.212 ± 0.0495
AGTGTCTC	0.329 ± 0.00361
AAGCACCA	0.24 ± 0.00412
ATTACTCC	0.287 ± 0.0213
GACGACCC	0.158 ± 0.0499
TAAGGGTA	0.163 ± 0.0467
CCACCCGA	0.206 ± 0.00492
CACGACGC	0.151 ± 0.0468
CCCCAAAC	0.197 ± 0.0113
CGTGTTCC	0.34 ± 0.0151
ACACTCGG	0.408 ± 0.0187
ACACGATA	0.3751 ± 0.00175
GACACGAA	0.331 ± 0.0274
CCCAGGTA	0.203 ± 0.0198
ACGGGTGC	0.237 ± 0.00406
GAGTGTCC	0.406 ± 0.00513

Sequence	binding signal [E-score]
CCCGAGTC	0.171 ± 0.0123
CAGAAGGG	0.157 ± 0.0162
CCCCCCGC	0.248 ± 0.0302
CGCGTGTA	0.43 ± 0.00692
ACCGCCCC	0.157 ± 0.0585
ATCCACAC	0.297 ± 0.0245
CACACATG	0.165 ± 0.0245
GCCACACC	0.367 ± 0.0389
GTGTACAA	0.4291 ± 0.00333
ACTCGGCA	0.161 ± 0.0126
GTAGTACA	0.277 ± 0.0241
GGTGTAAA	0.476 ± 0.0157
CATACACG	0.385 ± 0.00816
CACAGCCG	0.208 ± 0.0273
CCCACCAC	0.158 ± 0.0233
ACGTGCTC	0.215 ± 0.0224
ATTCCGTG	0.2 ± 0.0598
CGGGTCAA	0.2 ± 0.04
CACGGCTC	0.154 ± 0.0275
GGGCACAC	0.284 ± 0.0218
ACACCTCC	0.4719 ± 0.000629
AGTGTATA	0.359 ± 0.0244
AACACTTG	0.336 ± 0.0307
CATGACAC	0.4733 ± 0.00427
ACTCCGGG	0.2895 ± 0.00256

Sequence	binding signal [E-score]
ACTGTGTC	0.155 ± 0.074
ACTGGTGC	0.297 ± 0.00607
GCCCACCC	0.229 ± 0.0369
TGTGCACA	0.21 ± 0.0348
ACCCCAAC	0.237 ± 0.00988
AACACCCT	0.4609 ± 0.00173
ACCTGTAT	0.17 ± 0.00632
GGTGTGAA	0.427 ± 0.00482
AACACTAG	0.357 ± 0.0233
ACCCTACG	0.164 ± 0.0266
ACCCTCCC	0.211 ± 0.0163
CCTGACGC	0.161 ± 0.00552
CAAGACAC	0.4021 ± 0.00161
TACACCCA	0.4707 ± 0.00252
GACACGGC	0.427 ± 0.0135
CCCTAGTA	0.18 ± 0.00712
GTAACACA	0.223 ± 0.0443
ACACACCA	0.415 ± 0.0235
ACCGTGTG	0.259 ± 0.0453
AGACCCTA	0.195 ± 0.0142
CCCTGCAC	0.178 ± 0.0222
ACCCCACT	0.207 ± 0.00426
CAAAGGGG	0.188 ± 0.0422
CGGAACAC	0.411 ± 0.0112
CCAACAAC	0.211 ± 0.0163

Sequence	binding signal [E-score]
ACGTGTAG	0.347 ± 0.0241
ATTCACAC	0.348 ± 0.0127
CACGTGGA	0.243
TGCGTACA	0.18 ± 0.00951
CGGTGTAC	0.4872 ± 0.00266
ATGTCGGG	0.199 ± 0.029
ACCTATAC	0.2048 ± 0.00123
CTTACACC	0.478 ± 0.00815
CGGGCGAC	0.215 ± 0.0122
ACCGGACA	0.245 ± 0.00259
GTGTTCAA	0.3855 ± 0.00337
CACTCTCC	0.192 ± 0.0425
CAAGGGTG	0.252 ± 0.0109
AGCACGGG	0.155 ± 0.00564
ACACCAGT	0.48 ± 0.008
ACCACCGC	0.199 ± 0.00668
CCCTCCCA	0.176 ± 0.0422
GACACAAC	0.207 ± 0.0332
GATACCGA	0.214 ± 0.0181
CCAAACAC	0.3825 ± 0.00157
CACGGCCG	0.188 ± 0.00306
AAACACTC	0.321 ± 0.0305
ACTCCACC	0.275 ± 0.00877
GAACACTC	0.374 ± 0.0139
GGTTTACA	0.16 ± 0.0137

Sequence	binding signal [E-score]
ACCCGGAA	0.272 ± 0.0105
CGGACACA	0.226 ± 0.0432
ACTTTACA	0.228 ± 0.0604
ACCCCCCT	0.302 ± 0.0219
GAGTCACA	0.26
CCGTGTCA	0.465 ± 0.00781
CCCCCGGA	0.263 ± 0.00617
TGTCGGAA	0.233 ± 0.0472
AGGTATAA	0.17 ± 0.0346
CGACACCA	0.488 ± 0.00517
ACACATAT	0.239 ± 0.0295
ACGCCTCA	0.165 ± 0.0291
CCCGCCCC	0.1792 ± 0.00129
ACACGTTC	0.276 ± 0.0481
CACCCCTG	0.351 ± 0.0108
GTGTAAAC	0.445 ± 0.018
CATCACAC	0.317 ± 0.0183
ACCGAATA	0.155 ± 0.00809
CCGTGACA	0.307 ± 0.00911
ATACACTA	0.364 ± 0.0337
CACGGTCA	0.2431 ± 0.00219
GAGGTGTA	0.466 ± 0.00775
ATCCGACA	0.238 ± 0.04
CAGGGGTC	0.242 ± 0.0124
CTCGACAC	0.419 ± 0.0214

Sequence	binding signal [E-score]
ATGCGGTG	0.295 ± 0.0245
TGACGACA	0.212 ± 0.00725
CCGGGGTA	0.284 ± 0.00939
ACTTAGGG	0.181 ± 0.0198
GCACTACA	0.171 ± 0.00501
CGCACCGC	0.209 ± 0.0348
AGGTGCGG	0.187 ± 0.0153
CACCGTAC	0.365 ± 0.0199
CCTATCAC	0.173 ± 0.0477
ATATAGTG	0.265 ± 0.00494
GGGTATGA	0.186 ± 0.0167
TGTACGAA	0.157 ± 0.0609
GGTGTAAC	0.482 ± 0.00603
GTCGACAC	0.4143 ± 0.00159
CTACTCCA	0.242 ± 0.00788
ACGCGGCG	0.229 ± 0.0107
CACACTCG	0.3527 ± 0.00165
ACCCAGTG	0.21 ± 0.0315
GTCAAACA	0.1886 ± 0.00104
GATTACAC	0.451 ± 0.00984
GAGTAACA	0.24 ± 0.0048
ACACTATG	0.328 ± 0.0294
CCGATCCA	0.188 ± 0.0051
CATGTGTC	0.19 ± 0.0338
CGTGTGCA	0.202 ± 0.0212

Sequence	binding signal [E-score]
CACCCCCG	0.325 ± 0.0496
GGGTCGAA	0.182 ± 0.0133
CGGGTGGC	0.178 ± 0.0577
CACACCTA	0.333 ± 0.00896
CCCGGACA	0.233 ± 0.00728
GGCGTCAA	0.177 ± 0.0347
CACGCTGG	0.159 ± 0.00563
CGCCGCCG	0.208 ± 0.031
CCCTTAGG	0.175 ± 0.00592
CACTAACA	0.284 ± 0.0307
CCCTGTCC	0.152 ± 0.0156
CCCGCCAC	0.195 ± 0.0268
CTCCGACA	0.175 ± 0.075
CGGATCAC	0.174 ± 0.0108
GGTCGTAC	0.224 ± 0.0297
GGTATCAA	0.325 ± 0.0148
GGAGGGTA	0.224 ± 0.0107
CCACACCG	0.363 ± 0.0269
ACACGGGC	0.4237 ± 0.000962
CGATAACA	0.232 ± 0.018
GGATACCA	0.327 ± 0.00751
